Laboratory results published in article PMC5540273 (PLoS ONE, 2017).

What was measured:
Details in all cases: concentration: 1 μM, replicates: in singlicate; n = 1
MERTK = tested on: MERTK
MET = tested on: MET
MINK = tested on: T1, MINK
T1 construct: gene MINK1

MKK7 = tested on: MKK7
MKNK1 = tested on: MKNK1
MKNK2 = tested on: MKNK2
MLCK = tested on: T2, MLCK
T2 construct: gene MYLK3

MLK1 = tested on: T3, MLK1
T3 construct: gene MAP3K9

MLK2 = tested on: MLK2
MLK3 = tested on: MLK3
MRCKA = tested on: MRCKA
MRCKB = tested on: T4, MRCKB
T4 construct: gene CDC42BPB

MST1R = tested on: MST1R
MST1 = tested on: T5, MST1
T5 construct: gene STK4

MST2 = tested on: T6, MST2
T6 construct: gene STK3

MST3 = tested on: T7, MST3
T7 construct: gene STK24

MST4 = tested on: MST4
MTOR = tested on: MTOR
MUSK = tested on: MUSK
MYLK2 = tested on: MYLK2
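Note: KINOMEscan kinase panel screen.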

Structure (SMILES) | %Inh (MERTK) [%] | %Inh (MET) [%] | %Inh (MINK) [%] | %Inh (MKK7) [%] | %Inh (MKNK1) [%] | %Inh (MKNK2) [%] | %Inh (MLCK) [%] | %Inh (MLK1) [%] | %Inh (MLK2) [%] | %Inh (MLK3) [%] | %Inh (MRCKA) [%] | %Inh (MRCKB) [%] | %Inh (MST1R) [%] | %Inh (MST1) [%] | %Inh (MST2) [%] | %Inh (MST3) [%] | %Inh (MST4) [%] | %Inh (MTOR) [%] | %Inh (MUSK) [%] | %Inh (MYLK2) [%]
Cn1cc(-c2ccc3c(c2)CCN3C(=O)Cc2cccc(C(F)(F)F)c2)c2c(N)ncnc21 [GSK2606414] | 43 | 0 | 0 | 0 | 0 | 1 | 12 | 0 | 27 | 8 | 0 | 0 | 6 | 14 | 0 | 0 | 0 | 0 | 6 | 24
CCc1nc(-c2cccc(C)c2)c(-c2ccnc(NC(=O)c3ccccc3)c2)s1 | 3 | 2 | 61 | 0 | 0 | 8 | 0 | 0 | 16 | 0 | 0 | 0 | 32 | 11 | 12 | 8 | 9 | – | 0 | 0
COC(=O)c1cccc(NC(=O)NCCNc2ccnc(Nc3ccc(F)cc3)n2)c1 [GSK1379883] | 18 | 0 | 0 | 0 | 7 | 5 | 0 | 0 | 8 | 6 | 0 | 0 | 25 | 0 | 5 | 0 | 0 | 37 | 4 | 0
Cc1cc(N2CCC(NS(=O)(=O)c3ccc(F)cc3)CC2)nc(Nc2cccc(C#N)c2)n1.O=C(O)C(F)(F)F [GSK1653537] | 39 | 0 | 0 | 0 | 7 | 3 | 0 | 12 | 0 | 15 | 0 | 0 | 17 | 8 | 0 | 7 | 0 | 6 | 8 | 0
C[C@H]1CC[C@@H](C(=O)Nc2ccccc2)CN1c1cc(-c2ccc3c(N)n[nH]c3c2)nc(N)n1 [GSK2283293] | 11 | 100 | 17 | 0 | 0 | 3 | 0 | 0 | 0 | 0 | 65 | 0 | 17 | 0 | 0 | 0 | 0 | 8 | 13 | 1
COc1ccc(Nc2nccc(N3CCC(NC(=O)Nc4ccc5c(c4)OCO5)C3)n2)cc1 (centres unmarked) [GSK1379745] | 34 | 20 | 3 | 24 | 21 | 6 | 31 | 6 | 19 | 38 | 11 | 0 | 0 | 6 | 0 | 32 | 0 | 35 | 17 | 6
CC(=O)Nc1n[nH]c2ncc(-c3ccccc3)cc12 [SB-548492] | 37 | 4 | 30 | 2 | 0 | 62 | 0 | 8 | 6 | 3 | 0 | 10 | 41 | 0 | 1 | 5 | 15 | 6 | 9 | 37
Cc1ccc(C)c(NC(=O)NCCNc2ccnc(Nc3ccc(F)cc3)n2)c1 [GSK1379878] | 2 | 0 | 0 | 0 | 0 | 0 | 0 | 0 | 0 | 4 | 12 | 0 | 7 | 0 | 0 | 0 | 0 | 2 | 0 | 0
Cl.Cn1ccc(-c2cccc(Nc3ccnc4cc(-c5nccs5)ccc34)c2)n1 [GW525701] | 23 | 0 | 54 | 0 | 7 | 1 | 14 | 0 | 0 | 0 | 37 | 0 | 29 | 0 | 0 | 0 | 0 | 35 | 0 | 0
COc1ccc(NC(=O)c2ccc(-c3cc(-c4nnc(C)o4)ccc3C)cc2)cc1 [GW595885] | 21 | 0 | 0 | 34 | 2 | 12 | 0 | 0 | 0 | 11 | 0 | 3 | 34 | 0 | 0 | 0 | 0 | 14 | 12 | 0
Fc1cccc(COc2ccc(Nc3ncnc4nn5ccccc5c34)cc2Cl)c1 [GW689066] | 6 | 0 | 0 | 0 | 4 | 0 | 4 | 0 | 0 | 0 | 0 | 0 | 6 | 0 | 0 | 0 | 0 | 3 | 0 | 0
CC(C)(C)c1ccc(-n2cnc3c(N)ncnc32)cc1 [SKF-97263] | 41 | 0 | 14 | 6 | 0 | 29 | 4 | 2 | 61 | 0 | 0 | 3 | 17 | 13 | 18 | 0 | 0 | 15 | 0 | 0
Fc1ccc(-c2ncn(CCCNCc3ccccc3)c2-c2ccncc2)cc1 | 35 | 0 | 3 | 10 | 28 | 0 | 0 | 4 | 0 | 0 | 0 | 18 | 18 | 2 | 39 | 11 | 0 | 11 | 9 | 0
FC(F)(F)c1cc(Nc2nccc(-c3c(-c4ccc(Cl)cc4)nn4ncccc34)n2)ccc1Cl [GW829351] | 11 | 0 | 0 | 0 | 0 | 0 | 10 | 0 | 4 | 0 | 0 | 9 | 0 | 0 | 3 | 0 | 0 | 0 | 0 | 0
COc1cc2ncnc(Nc3ccc(OCc4ccccc4Br)c(Cl)c3)c2cc1OC.Cl [GI261590] | 7 | 0 | 0 | 0 | 0 | 11 | 0 | 0 | 11 | 9 | 23 | 0 | 48 | 10 | 0 | 0 | 0 | 24 | 12 | 0
O=C(Nc1ccccc1)Nc1ccc(Oc2ccc3nccn3n2)cc1 | 16 | 1 | 38 | 0 | 14 | 0 | 0 | 15 | 0 | 0 | 0 | 0 | 18 | 0 | 0 | 11 | 0 | 12 | 9 | 0
c1ccc(-c2ccc3c(-c4ccnc(Nc5ccc6c(c5)OCCO6)n4)cnn3n2)cc1 [GW818941] | 58 | 100 | 0 | 21 | 0 | 2 | 4 | 12 | 39 | 28 | 11 | 6 | 41 | 23 | 4 | 1 | 0 | 17 | 16 | 27
COc1ccc(NC(=O)Nc2ccc(C)c(-c3ccc(C(=O)Nc4ccncc4)cc3)c2)cc1 [GSK1398475] | 31 | 0 | 5 | 0 | 6 | 0 | 0 | 0 | 0 | 0 | 19 | 0 | 36 | 0 | 0 | 0 | 0 | 4 | 0 | 0
Cn1ccc2ncnc(Nc3ccc(Oc4cccc(Cl)c4)c(Cl)c3)c21 | 13 | 2 | 7 | 0 | 16 | 0 | 0 | 7 | 15 | 0 | 0 | 0 | 42 | 6 | 25 | 10 | 0 | 0 | 3 | 20
Fc1ccc(Nc2nccc(-c3c(-c4ccc(Cl)cc4)nn4ncccc34)n2)cc1F [GW829058] | 0 | 3 | 14 | 23 | 0 | 2 | 9 | 2 | 12 | 4 | 2 | 21 | 0 | 13 | 11 | 0 | 30 | 26 | 26 | 16
O=C(c1ccc(-c2cc(-c3c[nH]nc3-c3ccccn3)ccn2)cc1)N1CCCC1 [GW792479] | 0 | 23 | 30 | 0 | 0 | 0 | 0 | 14 | 14 | 3 | 24 | 0 | 0 | 0 | 0 | 11 | 0 | 14 | 9 | 0
Cn1ccc2ncnc(Oc3ccc(NC(=O)Nc4cccnc4)c(Cl)c3)c21 | 6 | 15 | 0 | 0 | 10 | 0 | 0 | 14 | 2 | 0 | 0 | 0 | 15 | 12 | 0 | 10 | 0 | 0 | 7 | 0
Cl.c1ccc(Cn2ncc3cc(Nc4ncnc5ccccc45)ccc32)cc1 [GW273749] | 9 | 0 | 0 | 0 | 6 | 30 | 0 | 0 | 0 | 0 | 10 | 0 | 27 | 0 | 8 | 0 | 0 | 8 | 0 | 2
CN1c2ccc(-c3ccc(C(=O)NCCO)cc3)cc2-c2[nH]ncc2S1(=O)=O | 0 | 2 | 46 | 0 | 0 | 0 | 0 | 29 | 27 | 18 | 0 | 5 | 0 | 5 | 35 | 10 | 0 | 23 | 0 | 0
COc1ccc(-c2oc3ncnc(N)c3c2-c2ccc(OC)cc2)cc1 [SB-589132] | 29 | 0 | 0 | 0 | 25 | 41 | 23 | 0 | 0 | 0 | 0 | 0 | 46 | 7 | 0 | 0 | 0 | 75 | 17 | 0
Cc1ccc(NC(=O)c2cccc(C#N)c2)cc1-c1ccc(C(=O)Nc2ccncc2)cc1 [GSK1398463] | 0 | 0 | 0 | 0 | 0 | 23 | 0 | 0 | 24 | 0 | 3 | 8 | 38 | 0 | 0 | 0 | 0 | 4 | 10 | 26
O=C(NCCCN1CCCC1=O)c1cnc(NCc2cc(Cl)ccc2Cl)nc1NC1CCNCC1 | 63 | 0 | 0 | 0 | 0 | 0 | 11 | 0 | 0 | 0 | 0 | 0 | 72 | 8 | 0 | 32 | 44 | 36 | 7 | 1
CC(C)N1CCC(n2cnc(-c3ccc(F)cc3)c2-c2ccnc(N)n2)CC1 [SB-223132] | 0 | 14 | 7 | 0 | 2 | 0 | 0 | 0 | 4 | 0 | 18 | 0 | 0 | 0 | 0 | 29 | 0 | 27 | 0 | 6
Fc1cccc(COc2ccc(Nc3ncnc4sc(-c5ccc[nH]5)cc34)cc2Cl)c1 [GW707818] | 10 | 0 | 16 | 8 | 12 | 2 | 0 | 7 | 0 | 2 | 23 | 6 | 33 | 0 | 18 | 8 | 0 | 13 | 0 | 14
CS(=O)(=O)CCNCc1ccc(-c2ccc3ncnc(Nc4ccc(OCc5ccccc5)c(Cl)c4)c3c2)o1.Cl [GW574783] | 5 | 0 | 0 | 71 | 26 | 0 | 0 | 0 | 31 | 10 | 0 | 2 | 17 | 23 | 0 | 0 | 0 | 30 | 19 | 16
